Laboratory results taken from PubChem BioAssay (NCATS).
Results filed as inconclusive are left out. Activity calls are given as the source filed them. Unless noted, calls come from the whole dose curve; as a rule, active = well fitted curve in either direction with a large enough effect (not every such curve was filed as active); inconclusive = small, poorly fitted or top-dose-only effect, or another doubt; inactive = flat fitted curve, though single readings scatter.

What was measured:
[1] = AP1 Signaling Pathway (AID 357); settings: ME-180 AP-1-bla reporter, EGF-induced, beta-lactamase ratio, 5 h; at 17.2 µM (top of the series) unless noted;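 note: ME-180 reporter cells stimulated with EGF at its EC50 level; % is set by controls: 0 for no effect and ±100 for the full control effect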
Outline: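 Modulation of EGF-driven AP-1 transcription was assessed with a beta-lactamase reporter in ME-180 cells. Compound and EC50 EGF were co-incubated 5 hours at 37 °C before 2.5-hour CCF4 loading at room temperature and dual-emission reading.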

[2] = Stat Signaling Pathway (AID 446); settings: ME-180 SIE beta-lactamase reporter, IL-6 stimulated, 5 h; at 17.2 µM (top of the series) unless noted;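 note: ME-180 cervical cancer cells given 40 pM IL-6 alongside compound; SIE-controlled beta-lactamase reporter measured as 460/530 nm FRET emission ratio; % is set by controls: 0 for no effect and ±100 for the full control effect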
Outline: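 FRET read-out (405 nm excitation, 460/530 nm emission) of a beta-lactamase reporter under a STAT-inducible element in ME-180 cervical carcinoma cells. Cells with compound receive 40 pM IL-6 for 5 h. Values are normalised to AC90 stimulation and AC90 JAK-inhibitor controls.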

[3] = molecular target: Glucocorticoid receptor (Homo sapiens) (UniProt P04150); assay: GR-GFP Redistribution (AID 450;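 active = compounds whose dose series gives a full or clear partial fitted curve of increased nuclear translocation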; note: potency is the fitted concentration of half-maximal effect)
Chain of Glucocorticoid receptor (Homo sapiens) (P04150 whole entry, looked up, the tested form may be a part): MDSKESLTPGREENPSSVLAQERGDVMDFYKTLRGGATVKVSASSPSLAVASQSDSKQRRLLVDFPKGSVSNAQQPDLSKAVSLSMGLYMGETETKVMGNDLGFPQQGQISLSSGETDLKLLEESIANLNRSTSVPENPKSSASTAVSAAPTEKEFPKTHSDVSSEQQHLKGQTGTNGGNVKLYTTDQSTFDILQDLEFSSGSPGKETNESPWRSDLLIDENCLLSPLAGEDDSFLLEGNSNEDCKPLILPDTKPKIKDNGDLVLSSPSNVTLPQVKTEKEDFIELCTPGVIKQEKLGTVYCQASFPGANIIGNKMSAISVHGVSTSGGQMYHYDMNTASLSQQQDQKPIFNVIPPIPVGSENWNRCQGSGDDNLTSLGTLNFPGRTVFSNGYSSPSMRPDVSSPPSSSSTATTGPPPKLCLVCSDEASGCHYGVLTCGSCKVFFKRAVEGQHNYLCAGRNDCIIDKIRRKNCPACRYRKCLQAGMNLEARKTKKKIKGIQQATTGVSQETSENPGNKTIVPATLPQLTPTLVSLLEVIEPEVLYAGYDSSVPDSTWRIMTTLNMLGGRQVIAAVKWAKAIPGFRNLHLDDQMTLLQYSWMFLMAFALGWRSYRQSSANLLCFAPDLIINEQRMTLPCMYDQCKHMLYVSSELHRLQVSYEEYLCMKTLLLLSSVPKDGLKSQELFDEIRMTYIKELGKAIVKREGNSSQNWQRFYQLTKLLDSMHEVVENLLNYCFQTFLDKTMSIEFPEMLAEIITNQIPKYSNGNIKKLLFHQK

[4] = molecular target: Glucocorticoid receptor (Homo sapiens) (UniProt P04150); assay: GR-EFC Redistribution (AID 451; calls by dose curve; note: potency is the fitted concentration of half-maximal effect); settings: CHO-K1 GR-EFC translocation, beta-gal luminescence, 2 h
Outline: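 CHO-K1 cells stably expressing nuclear-localized β-gal enzyme acceptor and GR fused C-terminally to the enzyme donor fragment; ligand-driven nuclear translocation restores β-gal by complementation. Compounds titrated up to 46 uM final, 2 h at 37 °C; luminescence read.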

[5] = molecular target: Mitogen-activated protein kinase 10 (Mus musculus) (UniProt Q61831); assay: JNK3 AlphaScreen Assay (AID 530);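 note: kinase came from lysate of stimulated human HepG2 cells; signal reports phosphorylation of biotinylated GST-cJun 1-79 at Ser73 with 10 µM ATP; % is set by controls: 0 for no effect and ±100 for the full control effect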
Outline: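 Biotinylated GST-cJun(1-79) served as substrate for JNK3 in HepG2 lysates stimulated with IL-1beta and TNF-alpha. ATP was 10 uM final, pH 7.6. Ser73 phosphorylation was quantified by AlphaScreen (680 nm excitation).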

[6] = molecular target: 3',5'-cyclic-AMP phosphodiesterase 4B (Homo sapiens) (UniProt Q07343); assay: qHTS Assay for Inhibitors of PDE-IV (AID 607; active = well fitted activation curve with a large enough effect in the main read-out, with a control signal flat, not every such curve was filed as active; note: % of control where 0% means no effect)
Chain of 3',5'-cyclic-AMP phosphodiesterase 4B (Homo sapiens) (Q07343 whole entry, looked up): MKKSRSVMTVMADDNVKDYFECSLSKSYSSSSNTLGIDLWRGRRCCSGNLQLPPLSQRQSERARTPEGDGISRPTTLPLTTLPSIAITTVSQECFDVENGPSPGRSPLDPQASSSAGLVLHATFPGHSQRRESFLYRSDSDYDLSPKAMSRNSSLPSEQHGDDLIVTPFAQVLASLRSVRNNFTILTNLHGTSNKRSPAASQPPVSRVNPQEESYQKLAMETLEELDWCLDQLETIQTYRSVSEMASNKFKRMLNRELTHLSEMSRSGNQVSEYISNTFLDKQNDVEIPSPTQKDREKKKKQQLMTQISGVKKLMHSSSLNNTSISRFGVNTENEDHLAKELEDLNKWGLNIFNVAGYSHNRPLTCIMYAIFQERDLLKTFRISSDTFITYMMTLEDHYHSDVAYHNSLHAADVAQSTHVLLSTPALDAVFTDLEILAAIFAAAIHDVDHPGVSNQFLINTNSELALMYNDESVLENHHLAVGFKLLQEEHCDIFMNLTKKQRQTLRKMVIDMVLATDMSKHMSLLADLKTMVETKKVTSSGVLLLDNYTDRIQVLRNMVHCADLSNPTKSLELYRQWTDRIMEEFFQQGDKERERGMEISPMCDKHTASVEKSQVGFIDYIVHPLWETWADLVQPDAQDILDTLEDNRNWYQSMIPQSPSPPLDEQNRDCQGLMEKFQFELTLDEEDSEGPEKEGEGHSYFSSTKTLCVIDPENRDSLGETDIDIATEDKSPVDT
Outline: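 Cell-based read-out of cAMP via a modified cyclic nucleotide-gated channel and membrane potential dye (535/590 nm) in HEK293 cells expressing PDE4 endogenously. Compounds tested up to 22.9 uM final; 100 uM RO 20-1724 reference.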

[7] = qHTS Assay for Identification of Small Molecule Agonists for Hypoxia Response Element Signaling Pathway (AID 914; active = well fitted activation curve with a large enough effect in the signal ratio, with a control signal flat, not every such curve was filed as active; the % refers to the signal ratio; note: % of control where 0% means no effect); settings: ME-180 (cervical carcinoma) HRE-bla reporter, beta-lactamase ratio, CoCl2, 17 h; activation: hits give high values
Outline: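 HRE-bla ME-180 cells, overnight plating in Opti-MEM with 0.5% dialyzed FBS; cpd titration + EC50 CoCl2, 17 h, 37 degrees Celsius; CCF4 2.5 h RT; 460/530 nm ratio; AC50.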

[8] = Confirmation and Secondary Assay for Modulators of Hemoglobin Beta Chain Splicing at IVS2 654 locus (AID 910; active = well fitted activation curve with a large enough effect; note: % of control where 0% means no effect)
Outline: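 HeLa cells stably carrying EGFP interrupted by mutant beta-globin IVS2-654 intron (CMV-driven) were treated with compound for 2 days at 37C; corrected splicing was scored as total peak GFP intensity per well (488 nm excitation, 500-520 nm emission).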

[9] = Confirmation and Secondary Assay for Modulators of Hemoglobin Beta Chain Splicing at IVS2 705 locus (AID 930; active = well fitted activation curve with a large enough effect;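 note: HeLa cells stably expressing the EGFP-705 splicing reporter; GFP fluorescence per well restored by corrected splicing of the IVS2-705 intron in EGFP; % of control where 0% means no effect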)
Outline: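 Read-out: total peak GFP fluorescence per well (488 nm excitation, 500-520 nm emission) by laser-scanning cytometry. Cells: HeLa EGFP-705 splicing reporter, 2 days compound exposure in Optimem/2% FCS.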

N#Cc1c(N)n(CCOC(=O)c2cccc(Br)c2)c2nc3ccccc3nc12
inactive: activity change, negative = inhibition [1] -0.25% | activity, negative = inhibition [2] 16.2% | Potency [3] > 20.6 µM

COc1ccc(N2CCN(c3oc(COc4ccc(Cl)cc4)nc3C#N)CC2)cc1
inactive: activity change, negative = inhibition [1] -27.6% | activity, negative = inhibition [2] 11.6% | Potency [3] > 20.6 µM

c1coc(-c2nnc3sc(Cc4cccs4)nn23)c1
inactive: activity change, negative = inhibition [1] -15.4% | activity, negative = inhibition [2] -17.3% | Potency [3] > 20.6 µM

CC(C)C(=O)N1CCN(c2nc(-c3ccccc3)c3c(c2C#N)CC(C)(C)OC3)CC1
inactive: activity change, negative = inhibition [1] -2.44% | activity, negative = inhibition [2] 9.79% | Potency [3] > 20.6 µM

O=C1OC(Nc2ccc(Br)cc2F)c2ccccc21 (stereo not drawn)
inactive: activity change, negative = inhibition [1] 0.165% | activity, negative = inhibition [2] 2.24% | Potency [3] > 20.6 µM

Cc1nc2c(c(=O)n1CC1CCCO1)c1nc3ccccc3nc1n2Cc1ccc2c(c1)OCO2 (stereo not drawn)
inactive: activity change, negative = inhibition [1] 1.65% | activity, negative = inhibition [2] -13.4% | Potency [3] > 20.6 µM

COc1cccc(C(=O)OCCN(C)C(C)(C)C)c1
inactive: activity change, negative = inhibition [1] 2.79% | activity, negative = inhibition [2] 3.74% | Potency [3] > 20.6 µM

CC(=O)c1cc(CN2CCCCC2)cc(OC(C)C)c1
inactive: activity change, negative = inhibition [1] 15.3% | activity, negative = inhibition [2] 13.1% | Potency [3] > 20.6 µM

C[N+](C)(C)CCN(Cc1cccs1)c1ccccn1
inactive: activity change, negative = inhibition [1] -6.68% [at 7.69 µM] | activity, negative = inhibition [2] -4.68% [at 7.69 µM] | Potency [3] > 46 µM | Potency [4] > 9.22 µM | activity change, negative = inhibition [5] 0.454% [at 11.4 µM] | Potency [6] | activation [7] 3.56%

Cc1ccc(S(=O)(=O)N2CCC(N3CCCCCC3)CC2)cc1
inactive: activity change, negative = inhibition [1] 15.1% | activity, negative = inhibition [2] 10.2% | Potency [3] > 20.6 µM

CCOC(=O)C1=C(C)NC(C)=C(C(=O)OC)[C@@H]1c1cccc(Cl)c1Cl
inactive: activity change, negative = inhibition [1] -13.1% | activity, negative = inhibition [2] -13.3% | Potency [3] > 20.6 µM | Potency [4] > 20.6 µM | Potency [5]

Cc1ccc2nc(NCc3ccccc3)[nH]c2c1
inactive: activity change, negative = inhibition [1] 1.71% | activity, negative = inhibition [2] -9.23% | Potency [3] > 20.6 µM

CC[C@H](c1ccccc1)c1cc(C(C)(C)C)cc(C(C)(C)C)c1O
inactive: activity change, negative = inhibition [1] 7.36% [at 7.69 µM] | activity, negative = inhibition [2] 3.9% [at 7.69 µM] | Potency [3] > 46 µM | Potency [4] > 9.22 µM | activity change, negative = inhibition [5] 6.57% [at 11.4 µM] | Potency [6]

Cc1cccc(CNc2ccnc(-c3ccc(N(C)C)cc3)n2)c1
inactive: activity change, negative = inhibition [1] -16% [at 7.69 µM] | activity, negative = inhibition [2] -22.6% [at 7.69 µM] | Potency [3] > 46 µM | Potency [4] > 46 µM | Potency [5] | Potency [8] | Potency [9]

COC(=O)c1c(NC(=O)c2nn(C)cc2Cl)sc2c1CCCC2
inactive: activity change, negative = inhibition [1] -24.3% | activity, negative = inhibition [2] -10.7% | Potency [3] > 20.6 µM
